# Reference: PubChem BioAssay AID2147 (National Center for Advancing Translational Sciences (NCATS), 2009)
# Hit rate of the full screen: of about 230,000 compounds, about 3,600 (1.6%) were called active. About 15% were inconclusive and are not listed. Shown is part of a subset that was picked to be rich in actives. Unmarked numbers belong to inactive results. Calls come from the whole dose curve; as a rule, active = well fitted inhibition curve with a large enough effect (not every such curve was filed as active); inconclusive = small, poorly fitted or top-dose-only effect, or another doubt; inactive = no such curve, though single readings can be large or run the other way.
# Target: Lysine-specific demethylase 4E (Homo sapiens) (UniProt B2RXH2)
# Assay: qHTS Assay for Inhibitors of Human Jumonji Domain Containing 2E (JMJD2E)
# Conditions: JMJD2E catalytic domain, FDH-coupled NADH fluorescence (FDH is formaldehyde dehydrogenase); series mostly up to 57.1 µM; activity change, negative = inhibition: at the top concentration
# Text: Assay Provider: Structural Genomics Consortium [SGC] Screening Center PI: Austin, C.P. Screening Center: NIH Chemical Genomics Center [NCGC] The fine interplay among methylation states of several lysine residues on the tails of histone proteins is a major determinant of the transcriptional state of the associated DNA coding regions and is commonly referred to as the histone code. Histone lysine demethylases catalyze the removal of methyl groups from methylated lysine sidechains on histones H3 and H4, thus antagonizing the reactions catalyzed by histone lysine methyltransferases. […] In search for novel inhibitors of JMJD2E demethylase, a member of the largest set of histone demethylases belonging to the Fe(II) and 2-oxoglutarate oxygenase (2OG) superfamily, we performed a quantitative high-throughput screen (Inglese 2006) by using an assay which utilizes a trimethylated peptide substrate corresponding to a fragment of histone H3 (sequence ARKme3STGGK) with detection of the formaldehyde co-product in real time by a formaldehyde dehydrogenase (FDH) coupled reaction. FDH catalyzes oxidation of formaldehyde to formic acid with the concomitant reduction of the non-fluorescent beta-nicotinamide adenine dinucleotide hydrate (NAD+) cofactor to the fluorescent NADH co-product. References: Inglese, J., Auld, D., Jadhav, A., Johnson, R., Simeonov, A., Yasgar, A., Zheng, W. and Austin, C. Proc Natl Acad Sci USA 2006, 103, 11473-11478. N. R. Rose, S. S. Ng, J. Mecinovic, B. M. Lienard, S. H. Bello, Z. Sun, M. A. McDonough, U. Oppermann and C. J. Schofield, J Med Chem, 2008, 51, 7053-7056. Sakurai, M., Rose, N., Schultz, L., Quinn, A., Jadhav, A., Ng, S., Oppermann, U., Schofield, C.J. and Simeonov, A. Mol BioSystems 2009, in press. S. Michael, D. Auld, C. Klumpp, A. Jadhav, W. Zheng, N. Thorne, C. Austin, J. Inglese and A. Simeonov, Assay Drug Dev Technol, 2008, 6, 637-657.
# Reagents and Controls: Ferrous ammonium sulfate, (+)-sodium L-ascorbate, beta-nicotinamide adenine dinucleotide hydrate (NAD+), Tween-20, formaldehyde dehydrogenase from P. putida (FDH), and disodium 2-oxoglutarate were from Sigma (St. Louis, MO). Black solid-bottom 384-well or 1,536-well assay plates were from Greiner Bio-One (Monroe, NC). Enzyme was supplied by Prof. Udo Oppermann, SGC-Oxford. The catalytic domain of human JMJD2E (residues 1-337) was produced as an N-terminally His6-tagged protein in E. coli, and purified by Ni-affinity chromatography and size-exclusion chromatography, and stored in HEPES 50 mM/ NaCl 500 mM pH 7.5, as reported in Rose 2008. The trimethylated histone peptide substrate ARK(me3)STGGK was synthesized and HPLC-purified by the Tufts University Core Facility (Boston, MA). Substrate solution (Sakurai 2009) contained 50 uM ARK(me3)STGGK, 0.00025 U/uL FDH, 50 uM 2-oxoglutarate, 250 uM NAD+, 1 mM ascorbate, and 10 uM ferrous ammonium sulfate. Controls and plate map: Buffer (150 mM HEPES pH 7.5 containing 0.01% Tween-20) in columns 3 and 4 as negative control (no enzyme) and 100 nM JMJD2E final concentration in columns 1,2, and 5-48. Assay Steps: Enzyme and buffer solutions (3 uL) were dispensed into a 1,536-well Greiner black solid-bottom assay plate. The library compounds (23 nL) were transferred using a Kalypsys pintool equipped with 1,536-pin array. The plate was incubated at room temperature (15 min), and then a 1 uL aliquot of substrate solution was added to initiate the reaction. The plate was transferred to ViewLux imager where an initial reading using standard UV optics (Ex 340 nm, Em 450 nm) was obtained. The plate was then removed from the reader, incubated for 30 minutes at room temperature, and returned to the reader for a second fluorescence reading. A fully automated robotic screening system (Kalypsys Inc, San diego, CA) was used to perform the above steps as described previously (Michael 2008). […]
# Note: nearly all actives have a fitted effect of over 50% in size.
# Potency is the fitted concentration of half-maximal effect.
# 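Throughout, for activity change, negative = inhibition: 0% = wells with enzyme and -100% = buffer wells without enzyme.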
# Lysine-specific demethylase 4E (Homo sapiens), sequence (B2RXH2 1-337 limits assumed): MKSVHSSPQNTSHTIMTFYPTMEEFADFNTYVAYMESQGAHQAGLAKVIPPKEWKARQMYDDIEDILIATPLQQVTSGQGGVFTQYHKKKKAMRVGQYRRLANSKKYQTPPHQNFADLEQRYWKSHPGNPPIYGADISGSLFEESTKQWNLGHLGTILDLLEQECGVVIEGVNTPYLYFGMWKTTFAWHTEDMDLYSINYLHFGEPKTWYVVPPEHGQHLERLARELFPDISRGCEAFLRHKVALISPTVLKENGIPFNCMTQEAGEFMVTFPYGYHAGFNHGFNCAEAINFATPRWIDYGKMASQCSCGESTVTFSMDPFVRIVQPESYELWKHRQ
Structure (SMILES),Potency,"activity change, negative = inhibition"
CC[C@H]1CN2CCc3cc(OC)c(OC)cc3[C@@H]2C[C@@H]1C[C@H]1NCCc2cc(OC)c(OC)cc21,–,-0.966%
CC/C(=N\NC(=O)c1ccccc1O)c1c(O)n(Cc2ccccc2)c(=O)[nH]c1=O,25.1 µM (active),–
O=C(COC(=O)c1ccccc1)Nc1ccc(Cl)cc1C(=O)c1ccccc1,–,-4.54%
Fc1ccc(C2N3CCCN23)cc1 (stereo not given),–,0.294%
COc1cccc(N2C(=O)NC(=O)/C(=C\c3ccc([N+](=O)[O-])s3)C2=O)c1,17.8 µM (active),–
C/C(=C\C=C/[C@@H](C)C(=O)O)[C@H]1CN[C@H](C(=O)O)[C@@H]1CC(=O)O,12.6 µM (active),–
COc1ccccc1N1CCN(C(CNC(=O)Oc2ccccc2)c2cccnc2)CC1 (stereo not given),–,-7.04%
CC1=C2C(=O)C3C(CC=C4CC(OC5OC(O)C(O)C(O)C5CO)CCC43C)C2CCC12OC1CC(C)CNC1C2C (stereo not given),–,-0.741%
CCC(=NCCc1ccccc1)c1c(O)n(C2CCCCC2)c(=O)[nH]c1=O,–,-3.74%
O=C(Cn1c(=O)n(CC2CS2)c2ccccc21)N1CCCCC1 (stereo not given),–,14.5%
CCOC(=O)C1SC2(C(F)(F)C(F)F)CC1(O)c1c(c(OC)c3occc3c1OC)O2 (stereo not given),–,4.78%
COC1=C[C@]23CCCN2CCc2cc4c(cc2[C@@H]3[C@@H]1O)OCO4,–,-14.3%
O=c1oc2ccccc2c(O)c1C(c1ccccc1O)c1c(O)c2ccccc2oc1=O,–,1.84%
c1cncc(CNC2=NCCC2)c1,–,8.62%
COc1ccc(C(=O)CC2C(=O)N(C)C(=O)N(C)C2=O)cc1,–,6.67%
O=c1[nH]c(=O)n(Cc2ccccc2)c(O)c1/C=N/Nc1c(F)c(F)c(F)c(F)c1F,–,-5.77%
CN(C)CC1CCCCC1OC(=O)c1ccc(Cl)c(Cl)c1 (stereo not given),–,8.43%
CNC(=O)O/N=C(\N)Cc1csc2ccc(Cl)cc12,–,-5.49%

Structure (SMILES),Potency,"activity change, negative = inhibition"
CCCCC/C=C\C/C=C\C/C=C\C=C\[C@H](CCCC(=O)O)OO,–,1.94%
Cc1ccc(N2C(=O)NC(=O)C(CCc3ccncc3)(Cc3cccc(Cl)c3Cl)C2=O)cc1 (stereo not given),–,-0.357%
CC1=C(C(=O)Nc2ccccc2)S(=O)(=O)CCO1,–,1.07%
C[C@]12CC[C@@H]3C(=CCc4cc(O)ccc43)[C@@H]1CCC2=O,–,-28.2% [at 25.5 µM]
COc1cccc(CN2CCCC(C(=O)c3ccccc3SC)C2)c1O (stereo not given),–,-3.71%
Cc1ccccc1N1C(=O)NC(=O)/C(=C\c2cc(C)n(C)c2C)C1=O,–,0.783%
CN(C)C1C(=O)C(C(N)=O)=C(O)[C@@]2(O)C(=O)C3=C(O)c4c(O)cccc4[C@@](C)(O)C3C[C@@H]12 (stereo not given in full),10 µM (active),–
Cc1cccc(OP(=O)(Oc2cccc(C)c2)OC(c2ccccc2)C(F)(F)F)c1 (stereo not given),–,0.176%
CC1CCCCN1Cc1cccnc1 (stereo not given),20 µM (active),–
CNCC[C@H](Oc1ccc(C(F)(F)F)cc1)c1ccccc1,inactive,–
Cc1cccc(N2C(=O)NC(=O)/C(=C\c3cnn(-c4ccccc4)c3)C2=O)c1,–,-6.79%
O=C(OCC1O[C@@H](OC(=O)c2cc(O)c(O)c(O)c2)[C@@H](OC(=O)c2cc(O)c(O)c(O)c2)[C@@H](OC(=O)c2cc(O)c(O)c(O)c2)[C@@H]1OC(=O)c1cc(O)c(O)c(O)c1)c1cc(O)c(O)c(O)c1 (stereo not given in full),3.16 µM (active),–
C[C@H]1CC[C@@]2(NC1)O[C@@H]1C[C@H]3[C@@H]4CC=C5C[C@@H](O)CC[C@]5(C)[C@@H]4CC[C@]3(C)[C@@H]1[C@@H]2C,–,10.5% [at 25.5 µM]
CNC(C)[C@@H](O)c1ccccc1 (stereo not given in full),–,-1.97%
C[N+]12CN3CN(CN(C3)C1)C2,–,37.3%
N#Cc1c(Cl)c(Cl)c(Cl)c(C#N)c1Cl,–,0.206%
CC(=O)c1c(O)c(C)c(O)c(Cc2c(O)c3c(c(C(=O)/C=C\c4ccccc4)c2O)OC(C)(C)C=C3)c1O,20 µM (active),–
